In PubChem BioAssay (NCI):
This is part of a sample that, as a whole, favours compounds with a hit. Of some 83,000 tested, about 20% had one in any assay.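 Single-dose data. Exposure time 48 hours. Values below 10 considered active.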 Calls of active or inactive are those of the source.

These molecules were tested on HL-60(TB) leukemia (assay: NCI-60 one-dose screen, 48 h (100 = growth as untreated, 0 = no growth, -100 = all killed)). Conditions: 10 µM unless noted.

| SMILES | growth |
| --- | --- |
| COc1ccc(C(=O)N2NC(=O)/C(=C/c3cn(-c4ccccc4)nc3-c3ccccc3)N=C2c2ccccc2)cc1 | 103% (inactive) |
| Cn1cc(-c2ccc3c(Nc4cccc(NC(=O)Nc5cccc(F)c5)c4)ncnc3c2)cn1 | 74.1% (inactive) |
| Cn1ncc2c(Sc3ccc(Cl)cc3)ncnc21 | 81.4% (inactive) |
| Cc1cc(=O)[nH]c(=O)n1Cc1cn(-c2c3ccccc3nc3ccccc23)nn1 | 16.3% (inactive) |
